# Assay outcomes as filed in PubChem.
# Fluor 339 460: intrinsic fluorescence of library compounds, ex339/em460 – biochemical, MLSMR library, data from DPM-DC assay, artefact control, profiling panel. compound autofluorescence, ex339/em460 nm, NADH buffer; stronger effect = higher value; 1 = no-compound wells, NADH background. fluorescence fold increase at 10 µM. 5.5% of 65,000 active. AID 709;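 active means at 10 µM, mean starting fluorescence two-fold or more over control wells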;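 further: signal is the first read of a kinetic run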
# PMK inhibit: S. pneumoniae PMK inhibition; 0.49% of 65,000 active; inhibition, % at 10 µM; purified PMK, PK/LDH-coupled NADH absorbance 340 nm;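 active means top-ranked compounds by inhibition in the single 10 µM screen, taking a fixed number of the strongest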;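 further: 0% = full reaction with DMSO carrier and 100% = background rate without enzyme reaction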
# MK inhibit: inhibitors of Streptococcus pneumoniae mevalonate kinase | inhibition, % at 10 µM | 0.48% of 65,000 active | purified MK, PK/LDH-coupled NADH absorbance 340 nm | AID 555;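 active means ranked among the strongest by inhibition in the single 10 µM screen, a fixed top-ranked set picked for dose follow-up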
# NADH coupling: blocks coupling enzymes of NAD/NADH assays; IC50, µM (highest dose often 10 µM), without a hit: top-dose inhibition; coupled PK/LDH NADH assays, four targets; 0.02% of 65,000 active;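 active means single-dose screening hits from any of four coupled enzyme assays that gave an IC50 when retested across doses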;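 further: the DPM-DC format reads NADH fluorescence rather than 340 nm absorbance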
# Abs 340nm: absorbance at 340 nm; compound absorbance at 340 nm, fold over control; fold change at 10 µM; 65,000 tested, under 10 active;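 active means at 10 µM dose, initial 340 nm absorbance at least 2 fold that of control wells; inactive means change under 2 fold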;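 further: initial absorbance extrapolated from kinetic A340 decline of NADH oxidation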
# DPM-DC inhibit: blocks S. pneumoniae diphosphomevalonate decarboxylase; purified DPM-DC, PK/LDH coupled NADH fluorescence; calls only at 10 µM; 0.49% of 65,000 active; AID 556;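 active means the 320 compounds with the highest percent inhibition in the single-dose primary screen, excluding strongly autofluorescent ones, cut at about 32% in these data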;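 further: kinetic rate of NADH fluorescence loss reporting ADP formed by the decarboxylase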
# * hit, by the source's call; i = inactive; . = not tested or not shown; + = active, no number. In the library only some 6.3% were active in any assay of this set; here they are far more common.
SMILES,Fluor 339 460,PMK inhibit,MK inhibit,NADH coupling,Abs 340nm,DPM-DC inhibit
O=C(NC1CCCCC1)C1CCN(c2cnccn2)CC1,1.46,15.0,5.0,7.0%,1.01,i
Cc1ccc(-c2cc(-c3ccc4c(c3)OCO4)c(C#N)c(N)n2)o1,3.81*,16.0,13.0,15.0%,1.03,.
O=C1Nc2ccc(S(=O)(=O)NCc3ccco3)c3cccc1c23,2.19*,0.0,1.0,1.0%,1.06,.
COCCNC(=O)c1cnn2c(C(F)(F)F)cc(-c3ccc4c(c3)OCO4)nc12,2.52*,10.0,11.0,24.0%,1.04,+
CCC(C)NC(=O)c1cnn2c(C)c3c(nc12)CCCC3 (stereo not given),4.9*,21.0,0.0,11.0%,1.01,.
Cn1c(=O)[nH]c(=O)c2[nH]c(N(Cc3ccccc3)Cc3ccccc3)nc21,1.12,5.0,4.0,3.0%,1.01,i
O=C(NCc1ccco1)C(c1cccnc1)N(C(=O)Cn1nnc2ccccc21)c1ccc(F)cc1 (stereo not given),1.07,11.0,13.0,8.0%,1.02,i
COCCN1Cc2cccc(C(=O)Nc3ccc(S(=O)(=O)N4CCCCCC4)cc3)c2C1=O,1.43,22.0,9.0,11.0%,0.99,i
Cc1cccn2c(=O)c3cc(C(=O)NCC4CCCO4)c(=N)n(Cc4cccnc4)c3nc12 (stereo not given),3.72*,6.0,9.0,8.0%,1,.
CCOCCCNC(=O)C1CCN(S(=O)(=O)CC)CC1,1.06,25.0*,0.0,8.0%,1.03,i
Cc1onc(-c2ccccc2Cl)c1C(=O)Nc1cccc(-c2cn3cccnc3n2)c1,3.55*,10.0,2.0,3.0%,1.03,.
COc1ccccc1N=c1oc2cc(O)ccc2cc1C(N)=O,3.58*,11.0,5.0,15.0%,1.09,i
CC1Cc2cc(/C(O)=C3/C(=O)C(=O)N(CC4CCCO4)C3c3ccco3)ccc2O1 (stereo not given),1.08,6.0,12.0,9.0%,1.09,i
O=C(O)c1ccccc1C(=O)NCc1ccccc1,0.94,0.0,11.0,4.0%,1.05,i
Cc1ccc2[nH]c(=O)c(CN(Cc3ccc4c(c3)OCO4)Cc3nnnn3Cc3ccco3)cc2c1,1.09,11.0,8.0,4.0%,1.01,i
CC(C)CCSc1nc(N)c(C#N)cc1C#N,1.41,16.0,7.0,11.0%,1.13,i
O=C(NC1CCCCC1)c1cc(-c2ccco2)on1,1.11,17.0,0.0,6.0%,0.98,i
COc1cccc(-c2nc(CS(=O)CC(=O)NCc3ccccc3)c(C)o2)c1 (stereo not given),0.98,6.0,3.0,3.0%,1.03,i
c1cncc(-c2nc3c4ccccc4nc(N4CCC(N5CCCCC5)CC4)n3n2)c1,1.01,10.0,3.0,3.0%,0.99,i
COC(=O)c1ccccc1NC(=O)CSc1nnc(CNS(=O)(=O)c2ccc(C)cc2)n1C,1.07,7.0,0.0,2.0%,1,i
Cc1nc2sc3c(NCc4ccco4)ncnc3c2c2c1COC(C)(C)C2,1.35,9.0,1.0,3.0%,1.05,i
O=C(Cn1c(=O)sc2ccccc21)Nc1ccccc1C(=O)O,1.11,15.0,6.0,7.0%,1.03,i
CCOc1cc2[nH]c(=O)n(CCCC(=O)NCc3ccco3)c(=O)c2cc1OCC,2.3*,5.0,1.0,6.0%,1.02,i
CN(C)S(=O)(=O)Nc1ccc(NS(=O)(=O)N(C)C)c(S(=O)(=O)c2ccccc2)c1,1.05,14.0,9.0,8.0%,1.04,i
COc1cc2[nH]c(=O)n(CCC(=O)NC3CCCC3)c(=O)c2cc1OC,2.02*,14.0,0.0,5.0%,1.05,i
SMILES,Fluor 339 460,PMK inhibit,MK inhibit,NADH coupling,Abs 340nm,DPM-DC inhibit
CN(C)c1oc(-c2ccccc2Cl)nc1S(=O)(=O)c1ccccc1,1.15,0.0,8.0,7.0%,1.07,i
O=C(Nc1ccc2c(c1)OCO2)C1CCN(Cc2cnn(-c3ccccc3)c2-n2cccc2)CC1,1.07,20.0,0.0,7.0%,1.03,i
Cc1nc2cc(NC(=O)NCc3ccco3)ccc2n1C,1.11,8.0,10.0,39.0%,0.97,+
CN(C)c1oc(-c2ccccc2)nc1C#N,2.12*,20.0,8.0,14.0%,1.08,.
c1cc2c(cc1C1CCCN1)OCCCO2 (stereo not given),1.02,13.0,0.0,5.0%,1,i
CCOc1ccc(-c2nnc(SCC(=O)N3CCN(c4ccccc4)CC3)o2)cc1,1.05,26.0*,11.0,4.0%,1.01,i
COC(=O)c1ccccc1NC(=O)c1cc(-c2cccs2)on1,2.04*,15.0,8.0,11.0%,1.04,i
Cc1nn(-c2ccc(C(=O)O)cc2)c(N)c1-c1ccccc1,1.05,15.0,3.0,6.0%,0.97,i
CCOC(=O)c1sc2nc(N3CCOCC3)c3c(c2c1N)CCC3,3.64*,5.0,17.0,11.0%,1.15,.
COc1ccc(C2C3=C(CC(C)(C)CC3=O)Nc3c2c(=O)[nH]c2nc(C)nn32)cc1 (stereo not given),2.54*,5.0,15.0,16.0%,1.05,i
CCOc1ncccc1C(=O)OCc1cc(=O)n2c(n1)sc1ccccc12,1.42,25.0*,0.0,8.0%,1.03,i
CCC(=O)N(CCO)Cc1cc2ccc(C)c(C)c2[nH]c1=O,1.59,12.0,10.0,10.0%,1.07,i
N#CCCn1c(Cl)nc2ccccc21,1.09,5.0,9.0,5.0%,1.01,i
CC1=CCP(=O)(c2ccccc2)C1 (stereo not given),1.09,19.0,2.0,7.0%,1.01,i
COc1ccc(C(=O)Cn2c(=O)c(CCC(=O)O)nn3c4ccccc4nc23)cc1OC,2.83*,11.0,11.0,17.0%,1.08,i
Cc1cc(C)cc(N(CC(=O)N2CCn3c2nc2ccccc23)S(=O)(=O)c2c(C)noc2C)c1,1.11,6.0,0.0,2.0%,1.04,i
Cc1c(NC(=O)CN2C(=O)c3ccccc3S2(=O)=O)c(=O)n(-c2ccccc2)n1C,1.12,6.0,9.0,5.0%,1.02,i
COc1ccccc1NC(=O)N(CCCN1CCOCC1)Cc1cc2cc3c(cc2[nH]c1=O)OCO3,3.49*,12.0,5.0,14.0%,1.15,i
CCN(C(=O)c1cc2cccc(OC)c2oc1=O)c1ccccc1,1.18,3.0,9.0,6.0%,1.09,i
CC(C)COP(=O)(c1ccc(N(C)C)cc1)C(O)c1ccccn1 (stereo not given),1.09,9.0,10.0,6.0%,1.01,i
COc1cc(NC(=O)c2cc(CC(C)C)on2)c(OC)cc1Cl,1.08,2.0,57.0*,7.0%,1.01,i
COc1ccc(S(=O)(=O)N2CCN(C(=O)COc3ccc4c(C)cc(=O)oc4c3)CC2)cc1,2.56*,7.0,6.0,10.0%,1.07,i
COc1ccccc1-n1c(=O)[nH]c2c(C(N)=O)nc(C3CCCCC3)nc21,1.77,4.0,9.0,11.0%,1.04,i
CNC(=O)c1cc2c(=O)n3cccc(C)c3nc2n1C,5.01*,10.0,6.0,8.0%,1.1,.
CCOc1ccc(S(=O)(=O)NCc2ccco2)c2ccccc12,1.13,0.0,2.0,1.0%,1.01,i
O=c1[nH]c(NCCCO)nc2c1C1(CCCC1)Cc1ccccc1-2,2.1*,13.0,8.0,11.0%,1.07,.
